# From PubChem BioAssay AID1159580 (chemical genetic matrix, 2015)
# Where “and” joins values, the source holds several entries; their conditions need not be identical. Equal entries are not always repeated. The campaign covered roughly 5,500 compounds. About 2,000 (36%) were called active. Another 18% or so got no clear call; they are omitted. Rule as the data show it: active = normalized growth mostly below about 0.91 (no sharp cut-off); inconclusive = no clear call, values can overlap the other calls; inactive = mostly above about 0.92. Some of the results follow.
# Assay: chemical genetic growth profiling, strain panel (AID 1159580);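 also: tested at 20 µM; growth read once vehicle control cultures reached saturation at 30 °C; 1 = growth at the plate median or of vehicle wells; lower values mean less growth of the strain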
# Conditions: S. cerevisiae deletion strains, growth OD
structure (smiles),measurement,setting,value
CCC(=O)O[C@H]1[C@H](O[C@@H]2[C@@H](C)[C@H](O[C@H]3C[C@@](C)(OC)[C@@H](O)[C@H](C)O3)[C@@H](C)C(=O)O[C@H](CC)[C@@](C)(O)[C@H](O)[C@@H](C)C(=O)[C@H](C)C[C@@]2(C)O)O[C@H](C)C[C@@H]1N(C)C,normalized growth,"locus YAL013W, strain DEP1, stronger effect = lower value",0.996 (inactive)
same,normalized growth,"locus YAL021C, strain ccr4, stronger effect = lower value",0.958 (inactive)
same,normalized growth,"locus YAL026C, strain drs2, stronger effect = lower value",0.942 (inactive)
same,normalized growth,"locus YAL030W, strain snc1, stronger effect = lower value",0.984 (inactive)
same,normalized growth,"locus YBL061C, strain skt5, stronger effect = lower value",0.973 (inactive)
same,normalized growth,"locus YBR009C, strain hhf1, stronger effect = lower value",0.797 (active)
same,normalized growth,"locus YBR021W, strain FUR4, stronger effect = lower value",0.232 (active)
same,normalized growth,"locus YBR023C, strain chs3, stronger effect = lower value",0.894 (active)
same,normalized growth,"locus YBR171W, strain sec66, stronger effect = lower value",1.01 (inactive)
same,normalized growth,"locus YBR229C, strain ROT2, stronger effect = lower value",1.02 (inactive)
same,normalized growth,"locus YBR231C, strain swc5, stronger effect = lower value",0.836 (active)
same,normalized growth,"locus YBR279W, strain paf1, stronger effect = lower value",0.911 (active)
same,normalized growth,"locus YCL011C, strain gbp2, stronger effect = lower value",0.823 (active)
same,normalized growth,"locus YCL016C, strain dcc1, stronger effect = lower value",0.912 (active)
same,normalized growth,"locus YCL029C, strain bik1, stronger effect = lower value",0.988 (inactive)
same,normalized growth,"locus YCL061C, strain MRC1, stronger effect = lower value",0.949 (inactive)
same,normalized growth,"locus YCL069W, strain vba3, stronger effect = lower value",0.899 (active)
same,normalized growth,"locus YCR088W, strain abp1, stronger effect = lower value",1.02 (inactive)
same,normalized growth,"locus YDL005C, strain med2, stronger effect = lower value",0.984 (inactive)
same,normalized growth,"locus YDL035C, strain GPR1, stronger effect = lower value",0.915 (inactive)
same,normalized growth,"locus YDL040C, strain nat1, stronger effect = lower value",1.01 (inactive)
same,normalized growth,"locus YDL074C, strain BRE1, stronger effect = lower value",0.809 (inactive)
same,normalized growth,"locus YDL101C, strain DUN1, stronger effect = lower value",0.959 (inactive)
same,normalized growth,"locus YDL134C, strain PPH21, stronger effect = lower value",0.91 (inactive)
same,normalized growth,"locus YDL185W, strain tfp1, stronger effect = lower value",1.01 (inactive)
same,normalized growth,"locus YDL192W, strain arf1, stronger effect = lower value",1 (inactive)
same,normalized growth,"locus YDR001C, strain nth1, stronger effect = lower value",1.02 (inactive)
same,normalized growth,"locus YDR069C, strain doa4, stronger effect = lower value",1.04 (inactive)
same,normalized growth,"locus YDR101C, strain arx1, stronger effect = lower value",1 (inactive)
same,normalized growth,"locus YDR137W, strain rgp1, stronger effect = lower value",1.18 [resistant] (active)
same,normalized growth,"locus YDR159W, strain sac3, stronger effect = lower value",0.826 (active)
same,normalized growth,"locus YDR162C, strain NBP2, stronger effect = lower value",0.944 (inactive)
same,normalized growth,"locus YDR195W, strain ref2",1.22 [resistant] (active)
same,normalized growth,"locus YDR297W, strain sur2, stronger effect = lower value",0.942 (inactive)
same,normalized growth,"locus YDR318W, strain mcm21, stronger effect = lower value",0.99 (inactive)
same,normalized growth,"locus YDR334W, strain swr1, stronger effect = lower value",0.957 (inactive)
same,normalized growth,"locus YDR335W, strain msn5, stronger effect = lower value",0.877 (active)
same,normalized growth,"locus YDR388W, stronger effect = lower value",0.972 (inactive)
same,normalized growth,"locus YDR392W, strain spt3, stronger effect = lower value",0.292 (active)
same,normalized growth,"locus YDR502C, strain sam2, stronger effect = lower value",1.01 (inactive)
same,normalized growth,"locus YEL003W, strain gim4, stronger effect = lower value",0.862 (active)
same,normalized growth,"locus YEL037C, strain rad23, stronger effect = lower value",0.971 (inactive)
same,normalized growth,"locus YEL061C, strain CIN8 (second series), stronger effect = lower value",0.875 (active)
same,normalized growth,"locus YEL061C, strain CIN8, stronger effect = lower value",0.97 (inactive)
same,normalized growth,"locus YER015W, strain faa2, stronger effect = lower value",0.975 (inactive)
same,normalized growth,"locus YER016W, strain bim1, stronger effect = lower value",0.965 (inactive)
same,normalized growth,"locus YER110C, stronger effect = lower value",0.967 (inactive)
same,normalized growth,"locus YER111C, strain swi4, stronger effect = lower value",0.867 (active)
same,normalized growth,"locus YER155C, strain BEM2 (second series), stronger effect = lower value",0.32 (active)
same,normalized growth,"locus YER155C, strain BEM2, stronger effect = lower value",1.03 (inactive)
same,normalized growth,"locus YER167W, strain BCK2, stronger effect = lower value",0.971 (inactive)
same,normalized growth,"locus YFR010W, strain ubp6, stronger effect = lower value",0.911 (inactive)
same,normalized growth,"locus YGL078C, strain dbp3, stronger effect = lower value",0.995 (inactive)
same,normalized growth,"locus YGL086W, strain mad1, stronger effect = lower value",0.994 (inactive)
same,normalized growth,"locus YGL167C, strain pmr1, stronger effect = lower value",1 (inactive)
same,normalized growth,"locus YGL173C, strain kem1, stronger effect = lower value",0.938 (inactive)
same,normalized growth,"locus YGL227W, strain vid30, stronger effect = lower value",1.01 (inactive)
same,normalized growth,"locus YGL240W, strain doc1, stronger effect = lower value",0.731 (active)
same,normalized growth,"locus YGL248W, strain PDE1, stronger effect = lower value",0.918 (inactive)
same,normalized growth,"locus YGL253W, strain hxk2, stronger effect = lower value",0.671 (active)
same,normalized growth,"locus YGR078C, strain PAC10, stronger effect = lower value",0.797 (active)
same,normalized growth,"locus YGR135W, strain pre9, stronger effect = lower value",0.92 (inactive)
same,normalized growth,"locus YGR252W, strain gcn5, stronger effect = lower value",0.695 (active)
same,normalized growth,"locus YHR013C, strain ard1, stronger effect = lower value",0.722 (active)
same,normalized growth,"locus YHR027C, strain rpn1, stronger effect = lower value",1 (inactive)
same,normalized growth,"locus YHR030C, strain SLT2, stronger effect = lower value",1.02 (inactive) and 0.875 (inactive)
same,normalized growth,"locus YHR079C, strain IRE1 (second series), stronger effect = lower value",1.01 (inactive)
same,normalized growth,"locus YHR079C, strain IRE1, stronger effect = lower value",0.874 (inactive)
same,normalized growth,"locus YHR094C, strain hxt1, stronger effect = lower value",1.01 (inactive)
same,normalized growth,"locus YHR129C, strain ARP1, stronger effect = lower value",0.99 (inactive)
same,normalized growth,"locus YHR142W, strain chs7, stronger effect = lower value",0.7 (active)
same,normalized growth,"locus YHR200W, strain rpn10, stronger effect = lower value",1.01 (inactive)
same,normalized growth,"locus YIL066C, strain RNR3, stronger effect = lower value",0.8 (active)
same,normalized growth,"locus YIL073C, strain SPO22, stronger effect = lower value",1.05 (inactive)
same,normalized growth,"locus YIL125W, strain kgd1, stronger effect = lower value",1.02 (inactive)
same,normalized growth,"locus YIR030C, strain dcg1, stronger effect = lower value",1.02 (inactive)
same,normalized growth,"locus YJL092W, strain hpr5, stronger effect = lower value",1.01 (inactive)
same,normalized growth,"locus YJL095W, strain BCK1 (second series), stronger effect = lower value",0.993 (inactive)
same,normalized growth,"locus YJL095W, strain BCK1, stronger effect = lower value",0.975 (inactive) and 0.864 (active)
same,normalized growth,"locus YJL115W, strain asf1, stronger effect = lower value",1.03 (inactive)
same,normalized growth,"locus YJL129C, strain trk1, stronger effect = lower value",0.7 (active)
same,normalized growth,"locus YJL134W, strain LCB3, stronger effect = lower value",1.02 (inactive)
same,normalized growth,"locus YJL154C, strain vps35, stronger effect = lower value",1.01 (inactive)
same,normalized growth,"locus YJL164C, strain tpk1, stronger effect = lower value",0.832 (active)
same,normalized growth,"locus YJL166W, strain qcr8, stronger effect = lower value",0.813 (active)
same,normalized growth,"locus YJL168C, strain set2, stronger effect = lower value",1.01 (inactive)
same,normalized growth,"locus YJL187C, strain SWE1 (second series), stronger effect = lower value",0.967 (inactive)
same,normalized growth,"locus YJR043C, strain POL32, stronger effect = lower value",0.832 (active)
